# Measured values published in PubChem BioAssay (NCI).
# About 83,000 compounds went through this panel and 20% of them were active in at least one assay; those are over-represented in the sample as a whole.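 Results are percent growth after 48 hours of single-concentration exposure. 100 means growth as in untreated cells, lower positive values show inhibition; negative values down to -100 show cell death.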 Unmarked numbers belong to inactive results. Activity calls are given as the source filed them. Rule for the calls: active = growth percent below 10; inactive = the rest.
# Assays:
# Assay in all cases: NCI-60 one-dose screen, 48 h (100 = growth as untreated, 0 = no growth, -100 = all killed)
# Conditions in all cases: 10 µM unless noted
# HCT-15 colon = system: HCT-15 colon
# HT29 colon = system: HT29 colon
# SNB-75 CNS = system: SNB-75 CNS
# SNB-19 CNS = system: SNB-19 CNS
# U251 CNS = system: U251 CNS
# PC-3 prostate = system: PC-3 prostate
# SK-MEL-5 melanoma = system: SK-MEL-5 melanoma
# UACC-62 melanoma = system: UACC-62 melanoma
# LOX IMVI melanoma = system: LOX IMVI melanoma
# SK-MEL-28 melanoma = system: SK-MEL-28 melanoma
# SK-MEL-2 melanoma = system: SK-MEL-2 melanoma
# EKVX NSCLC = system: EKVX NSCLC
# SN12C renal = system: SN12C renal
# UO-31 renal = system: UO-31 renal
# TK-10 renal = system: TK-10 renal
# ACHN renal = system: ACHN renal
# CAKI-1 renal = system: CAKI-1 renal
# A498 renal = system: A498 renal
# CCRF-CEM leukemia = system: CCRF-CEM leukemia
# MOLT-4 leukemia = system: MOLT-4 leukemia
SMILES,growth (HCT-15 colon),growth (HT29 colon),growth (SNB-75 CNS),growth (SNB-19 CNS),growth (U251 CNS),growth (PC-3 prostate) [%],growth (SK-MEL-5 melanoma),growth (UACC-62 melanoma) [%],growth (LOX IMVI melanoma),growth (SK-MEL-28 melanoma) [%],growth (SK-MEL-2 melanoma) [%],growth (EKVX NSCLC),growth (SN12C renal) [%],growth (UO-31 renal) [%],growth (TK-10 renal) [%],growth (ACHN renal),growth (CAKI-1 renal),growth (A498 renal),growth (CCRF-CEM leukemia),growth (MOLT-4 leukemia)
CCCCCc1ccc(S(=O)(=O)Nc2cccc(-c3csc(NC(=O)CN4CCN(CCO)CC4)n3)c2)cc1,51.3%,35.6%,88%,82.6%,55.4%,64.1,51.7%,90,-45.9% (active),79.4,99.7,81.4%,86.6,79.9,113,101%,76.2%,81%,53.8%,58.8%
CCn1c(SCC(=O)Nc2cccc(C(=O)/C=C/c3ccc(Br)cc3)c2)nc2ccccc2c1=O,65%,85.4%,73.8%,85.9%,88.7%,83.4,91.7%,73.9,41.9%,98.2,106,96.5%,92.7,71.9,104,102%,90.7%,87.3%,75%,98.3%
O=C(CCn1cc[n+](CC(=O)c2ccc(-c3ccccc3)cc2)c1)Nc1cccc2cccnc12,96.5%,70.7%,45.4%,61.4%,61.2%,55.9,81.1%,58.8,82.5%,67.3,90.1,81.9%,77.4,88.1,117,104%,104%,98.8%,78.4%,84.3%
CNC1CCc2c(sc(NC(=O)c3ccc(C(C)(C)C)cc3)c2C(N)=O)C1 (stereo not given),4.54% (active),-0.193% (active),78.8%,55.6%,3.54% (active),40,83.6%,60.5,-88.1% (active),63.2,72.8,54.6%,69.2,79.5,101,37%,42.4%,73.9%,11.5%,0.786% (active)
CC(=O)N(C)C1CCc2c(sc(NC(=O)c3ccc(C(C)(C)C)cc3)c2C(N)=O)C1 (stereo not given),57.1%,77.7%,39.2%,74.7%,51.8%,45.9,91.7%,85.7,29.5%,80,103,75.5%,71.1,89,106,97.7%,64.8%,80%,69.3%,75.2%
COc1cc(-c2nc3sccn3c2-c2ccnc(S(C)(=O)=O)n2)ccc1F,77.9%,116%,76.1%,92%,99.1%,105,96.5%,81.3,102%,97.7,96,87.3%,88.7,85.2,120,90.4%,85.2%,95.1%,92.1%,83.5%
CCNC(=O)N1CCc2cc(OC)c(OCCc3ccc(OC)cc3)cc2C1c1ccc(OC)cc1C (stereo not given),10.8%,-0.449% (active),3.67% (active),25.8%,20.6%,27.9,-1.62% (active),19.5,4% (active),46.7,19,45.5%,30.2,30,38.1,26.9%,26.9%,-11.1% (active),36.3%,21.2%
C#CCOc1ccc(/C=N\Nc2nc(-c3ccc(C)cc3)cs2)cc1OC,86.1%,88.2%,114%,95.2%,89.3%,69.6,71.6%,74.7,93.7%,89.9,96.1,65.3%,89.2,78.3,166,103%,115%,81.2%,90.4%,79.5%
CC(=O)O[C@@H]1C(=O)N(c2cnccn2)[C@H]1c1ccccc1[N+](=O)[O-],15.9%,2.42% (active),21.5%,41.8%,-3.35% (active),24.6,-57.2% (active),30,6.26% (active),57.1,10.6,58.7%,16.5,27.7,79.3,21.1%,24.6%,-20.2% (active),12.3%,16.4%
CCCn1cnc2c(c1=N)C(c1ccc(F)cc1)c1sc3c(CC)cccc3c1O2 (stereo not given),12.6%,9.3% (active),14.8%,15.3%,18.5%,24,-12.2% (active),14,5.54% (active),40.4,49.4,33.4%,20.6,27,61.3,18.3%,20.7%,-25.7% (active),8.39% (active),9.49% (active)
COc1ccc(C2CC(c3ccc(Nc4nc(NCCO)nc(N5CCOCC5)n4)cc3)=Nc3c(N)nc(N)nc3N2)cc1 (stereo not given),100%,102%,86.4%,102%,95.5%,105,96.2%,104,103%,108,107,107%,96.9,93.7,115,102%,94.3%,87.9%,105%,102%
CN1c2ccccc2Sc2cc(C=C(C#N)C#N)ccc21,101%,111%,79.8%,97.6%,98%,105,100%,46.5,87.3%,104,101,93.6%,92.7,95.6,111,101%,91.8%,-19% (active),102%,84.8%
CCn1c(SCC(=O)Nc2cccc(C(=O)/C=C/c3cc(OC)c(OC)c(OC)c3)c2)nc2ccccc2c1=O,-13.9% (active),1.12% (active),-4.22% (active),39.9%,30.1%,46.8,33.9%,41.2,-73.6% (active),77,109,68.6%,37.6,37.5,132,41.7%,45.4%,71.3%,4.6% (active),22.4%
CN(C)CCN(C)c1ccc2ncc(C#Cc3cncc(C(=O)Nc4ccc(CN5CCN(C)CC5)c(C(F)(F)F)c4)c3)n2n1,-25.2% (active),-66.1% (active),47.9%,-11.3% (active),64.1%,65.2,96.4%,93,-89% (active),105,84.5,86.9%,36.1,68.7,134,47.2%,58.1%,112%,7.73% (active),3.55% (active)
Cc1ccc(S(=O)(=O)NCCNc2nc(Nc3ccc(N4CCN(C)CC4)cc3)nc3ccsc23)cc1,29.2%,63.4%,67.8%,104%,90.8%,87.9,95.9%,103,97.8%,103,115,94.9%,97.4,92.4,121,106%,74.6%,110%,74.3%,79.1%
Cc1cc2nc(C(Cl)Cl)nc(-c3cccs3)n2n1,11.4%,-12.9% (active),75.3%,21%,-11.1% (active),11.2,83.9%,45.5,74.7%,14.6,97.7,-7.94% (active),62.3,31,18.2,-36.4% (active),-30.9% (active),-40.7% (active),59.8%,21.3%
